# Laboratory results as given in PubChem BioAssay (NCATS).
# Where “and” joins values, the source holds several entries; their conditions need not be identical. Identical values can stand only once. Records with an inconclusive call do not appear. A call without a number means that no potency is given here. Calls of active or inactive are those of the source. Unless noted, calls come from the whole dose curve; as a rule, active = well fitted curve in the direction sought with a large enough effect; inconclusive = small, poorly fitted or top-dose-only effect, or another doubt; inactive = no such curve, though single readings can be large; an effect the other way counts as inactive or inconclusive.
# Assays:
# [1] = P-glycoprotein substrates identified in KB-8-5-11 adenocarcinoma cell line, qHTS therapeutic library screen (AID 1346987); note: potency is the fitted concentration of half-maximal effect; nearly all actives have a fitted effect of over 65% in size
# Procedure, shortened: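 KB-8-5-11, a colchicine-selected P-gp-overexpressing KB-3-1 subline, was grown without colchicine for the assay. Cells were seeded at 500 cells/well, dosed in concentration-response and incubated 72 h at 37 degree C, 5% CO2. Viability was read by CellTiter-Glo luminescence.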
# [2] = molecular target: Calcium and integrin-binding protein 1 (Homo sapiens) (UniProt Q99828); assay: Primary qHTS for Identification of Calcium Integrin Binding Protein 1 (CIB1) Competitor (AID 1508620);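 note: GST tagged CIB1 binding a fluorescein labelled alphaIIb integrin peptide tracer; top concentration of the series differs between compounds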
# Procedure, shortened: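 Fluorescence polarization competition: GST-tagged CIB1 (1 uM final) preincubated with compound 15 min at room temperature, then FITC-labelled alphaIIb peptide (100 nM final) added. After 15 min at room temperature, polarization read at Ex 480/Em 540.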
# [3] = Primary qHTS for inhibitors of nuclear receptor binding SET domain protein 2 (NSD2) in an isogenic RCH-ACV NSD2 p.E1099K mutant (9B) (AID 1645876); note: potency is the fitted concentration of half-maximal effect; nearly all actives have a fitted effect of over 70% in size
# [4] = Primary qHTS for inhibitors of nuclear receptor binding SET domain protein 2 (NSD2) in an RCH-ACV wild type WT cells (2C) (AID 1645877); note: potency is the fitted concentration of half-maximal effect; nearly all actives have a fitted effect of over 70% in size
# [5] = molecular target: Glutathione peroxidase 1 (Homo sapiens) (UniProt P07203); assay: Primary qHTS Assay for Inhibitors of Recombinant Selenoprotein Glutathione Peroxidase 1 (GPX1) (AID 1845191); note: nearly all actives have a fitted effect of over 65% in size
# Procedure, shortened: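 GR-coupled assay: compounds preincubated 30 min at room temperature with GPX1, then reaction started with CHP; final 10 nM GPX1, 1 mM GSH, 0.5 mM CHP, 0.5 mM NADPH, 100 nM GR, 0.01% BSA, pH 7.5 Tris buffer. NADPH fluorescence (340/450 nm) read at 0 and 15 min.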
# [6] = molecular target: Phospholipid hydroperoxide glutathione peroxidase GPX4 (Homo sapiens) (UniProt P36969); assay: Primary qHTS Assay for Inhibitors of Recombinant Selenoprotein Glutathione Peroxidase 4 (GPX4) (AID 1845192); conditions: outcome: dose series up to 50 µM unless noted; note: nearly all actives have a fitted effect of over 65% in size
# Procedure, shortened: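 GR-coupled assay: recombinant GPX4 preincubated 30 min with compound at room temperature; final 200 nM GPX4, 1 mM GSH, 0.5 mM cumene hydroperoxide, 0.5 mM NADPH, 100 nM GR, 0.01% BSA, pH 7.5 Tris. NADPH fluorescence (340/450 nm) read at 0 and 15 min.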
# [7] = molecular target: Luciferin 4-monooxygenase (Photinus pyralis) (UniProt P08659); assay: Primary firefly luciferase (FLuc) qHTS assay for identification of artifact compounds. (AID 1845220); note: nearly all actives have a fitted effect of over 60% in size
# Procedure, shortened: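 Enzymatic FLuc inhibition assay: compounds pre-exposed to luciferin/ATP (10 uM each) for 15 min, then purified P. pyralis enzyme at 10 nM added. Read-out: luminescence at 5 min.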
# [8] = test system: Nanoluciferase (engineered Oplophorus gracilirostris luciferase); assay: Primary Nanoluciferase (NLuc) qHTS assay for identification of artifact compounds. (AID 1845222);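 note: NLuc secreted into diluted conditioned medium of S16 cells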
# Procedure, shortened: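 S16 cell supernatant NLuc, 1:55; cpds qHTS; 15 min RT dark; Nano-Glo substrate 1:100, 5 min; luminescence; Hill fit of % inhibition.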
# [9] = qHTS drug screen for cell cycle checkpoint inhibitors in PARPi-resistant BRCA-mutant ovarian cancer cell lines. (AID 1963452; calls by dose curve); conditions: PEO1/OlaR viability, CellTiter-Glo luminescence, 96 h, stronger effect = lower value
# Procedure, shortened: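 PEO1, PEO4 and PEO1/OlaR ovarian cancer cells, 600 per well, exposed 96 h at 37C to a dilution series. Viability read by CellTiter-Glo luminescence, normalized to DMSO and empty wells; activity summarized as Z-AUC.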
# HeLa = assay: Primary qHTS to identify gynecologic anti-cancer compounds using libraries of approved drugs and bioactive compounds (AID 1345084); conditions: Gynecologic cancer cell panel viability, ATPlite luminescence, 48 h; series mostly up to 57.5 µM; note: nearly all actives have a fitted effect of over 55% in size; note: potency is the fitted concentration of half-maximal effect
# Procedure, shortened: (§1)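 Five-concentration response, 48 h; readout is ATP-driven luciferase luminescence.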
# Hek293T = assay: as above; conditions: Gynecologic cancer cell panel viability, ATPlite luminescence, 48 h, control line for the selectivity index; series mostly up to 57.5 µM
# Procedure, shortened: as §1
# JEG-3 = assay: as above; conditions: Gynecologic cancer cell panel viability, ATPlite luminescence, 48 h; series mostly up to 57.5 µM
# Procedure, shortened: as §1
# Tov-21-G = assay: as above; conditions: Gynecologic cancer cell panel viability, ATPlite luminescence, 48 h; series mostly up to 57.5 µM
# Procedure, shortened: as §1
# Tov112D = assay: as above; conditions: Gynecologic cancer cell panel viability, ATPlite luminescence, 48 h; series mostly up to 57.5 µM
# Procedure, shortened: as §1
# [10] = test system: Zika virus NS2B-NS3 protease (linked construct); assay: Primary screen NINDS Rhodamine qHTS for Zika virus inhibitors (AID 1347160); note: nearly all actives have a fitted effect of over 55% in size; note: potency is the fitted concentration of half-maximal effect
# Procedure, shortened: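 Kinetic fluorescence (Ex 480 nm, Em 540 nm) over 15 min with 1.5 microM Rhodamine110 peptide and 25 nM linked protease.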
# [11] = Primary redox qHTS assay for identification of artifact compounds. (AID 1845223)
# Procedure, shortened: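 Amplex Red (25 uM) and HRP (250 mU/mL) in HBSS, with compounds for 15 min, then 250 uM DTT for 30 min, room temperature, dark. Fluorescence 525/598 nm read; normalized to DMSO and 10 uM DA3003; Hill fit.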
# Es-2 = assay: Primary qHTS to identify gynecologic anti-cancer compounds using libraries of approved drugs and bioactive compounds (AID 1345084); conditions: Gynecologic cancer cell panel viability, ATPlite luminescence, 48 h; series mostly up to 57.5 µM; note: nearly all actives have a fitted effect of over 55% in size; note: potency is the fitted concentration of half-maximal effect
# Procedure, shortened: as §1
# OV90 = assay: as above; conditions: Gynecologic cancer cell panel viability, ATPlite luminescence, 48 h; series mostly up to 57.5 µM
# Procedure, shortened: as §1
# [12] = measured here: PEO1 parental Z-AUC
# Chain of Glutathione peroxidase 1 (Homo sapiens) (P07203 whole entry, looked up): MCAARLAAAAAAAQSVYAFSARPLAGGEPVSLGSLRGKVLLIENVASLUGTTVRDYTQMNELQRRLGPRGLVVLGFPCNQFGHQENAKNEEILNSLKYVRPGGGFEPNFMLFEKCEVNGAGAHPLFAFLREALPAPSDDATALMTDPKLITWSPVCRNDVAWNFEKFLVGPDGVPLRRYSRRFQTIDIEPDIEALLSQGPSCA
# Chain of Phospholipid hydroperoxide glutathione peroxidase GPX4 (Homo sapiens) (P36969 whole entry, looked up): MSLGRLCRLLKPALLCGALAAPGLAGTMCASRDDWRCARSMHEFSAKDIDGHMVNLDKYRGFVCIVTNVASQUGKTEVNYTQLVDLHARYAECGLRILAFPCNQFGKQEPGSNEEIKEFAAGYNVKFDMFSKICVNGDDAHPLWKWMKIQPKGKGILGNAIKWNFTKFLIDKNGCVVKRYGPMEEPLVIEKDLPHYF
# Chain of Calcium and integrin-binding protein 1 (Homo sapiens) (Q99828 whole entry, looked up): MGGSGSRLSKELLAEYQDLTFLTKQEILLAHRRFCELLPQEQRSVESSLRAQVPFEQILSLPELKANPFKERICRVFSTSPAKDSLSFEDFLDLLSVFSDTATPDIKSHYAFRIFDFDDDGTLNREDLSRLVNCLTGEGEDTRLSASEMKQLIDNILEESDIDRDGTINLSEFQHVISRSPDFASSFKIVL
Compound,Potency [1],outcome [2],Potency [3],Potency [4],Potency [5],Potency [6],Potency [7],Potency [8],Z-AUC [9],"Z-AUC [9, 12]",Z-AUC ([9]; measured here: PEO4 Z-AUC),Potency (HeLa),Potency (Hek293T),Potency (JEG-3),Potency (Tov-21-G),Potency (Tov112D),Potency [10],Potency [11],Potency (Es-2),Potency (OV90)
COc1cc(N2CCN(C)CC2)ccc1Nc1nccc(-c2cn(C)c3cnccc23)n1,16.4 µM (active),inactive,7.28 µM (active) and 8.33 µM (active),5.15 µM (active) and 4.17 µM (active),inactive,inactive,inactive,inactive,-0.0606 (inactive),0.299,0.437,inactive,inactive,inactive,inactive,inactive,–,–,–,–
O=C(O)c1ccc(O)c2ncc(N3CCCN(CCc4cccc5ccccc45)CC3)cc12,–,–,4.09 µM (active),4.09 µM (active),inactive,inactive,inactive,inactive,–,–,–,inactive,–,–,–,–,6.31 µM (active),–,–,–
FC(F)(F)c1ccc(CNc2ccc(Cc3c[nH]c4ncccc34)cn2)cc1,–,inactive,16.3 µM (active) and 10.5 µM (active),14.5 µM (active) and 8.33 µM (active),inactive,inactive,inactive,inactive,-0.674 (inactive),-1.25,-0.926,–,–,inactive,inactive,–,inactive,inactive,inactive,inactive
COc1ccccc1-c1c[nH]c2ncc(-c3cncc(C(=O)N(C)C)c3)cc12,–,inactive,–,–,inactive,inactive,inactive,inactive,–,–,–,–,–,inactive,–,–,inactive,–,inactive,inactive
COC1CC(=O)C23C(=O)NC(CC(C)C)C2C(C)C(C)=CC3/C=C(\C)CCC(O)C1O (configuration not stated),–,inactive,3.99 µM (active),2.24 µM (active),inactive,inactive,inactive,inactive,–,–,–,inactive,inactive,inactive,inactive,inactive,inactive,inactive,inactive,inactive
CCCc1c(C(C)C)nc(C(C)C)c([C@@H](C)O)c1-c1ccc(F)cc1O,–,inactive,–,14.5 µM (active),inactive,inactive,inactive,inactive,–,–,–,–,inactive,–,inactive,–,14.1 µM (active),–,inactive,inactive
N#Cc1ccc(-c2ccc(NC(=O)Nc3ccc(-c4ccnc5nc[nH]c45)cc3)cc2)cc1,–,–,–,–,–,–,inactive,inactive,–,–,–,–,–,–,–,–,inactive,inactive,–,–
Fc1ccc(C2CCNC[C@H]2COc2ccc3c(c2)OCO3)cc1 (some centres not stated),–,–,18.3 µM (active),11.5 µM (active),–,inactive,inactive,inactive,–,–,–,inactive,inactive,inactive,–,inactive,inactive,–,22.4 µM (active),–
OC(CNCCc1c[nH]c2ccccc12)Cn1c2ccccc2c2ccccc21 (configuration not stated),–,inactive,5.15 µM (active),4.59 µM (active),inactive,inactive,inactive,inactive,–,–,–,inactive,inactive,inactive,inactive,inactive,inactive,inactive,inactive,inactive
CC(C)COc1ccc(CNC(=O)N(Cc2ccc(F)cc2)C2CCN(C)CC2)cc1,16.4 µM (active),–,20.5 µM (active),18.3 µM (active),inactive,inactive,inactive,inactive,–,–,–,inactive,inactive,–,inactive,inactive,inactive,inactive,–,–
c1ccc(Cn2c(-c3ccc(OCC(C4CCNCC4)n4c(-c5ccccc5)nc5ccccc54)cc3)nc3ccccc32)cc1 (configuration not stated),–,inactive,6.61 µM (active),5.9 µM (active),inactive,inactive,inactive,inactive,0.308 (inactive),-0.228,-0.72,inactive,inactive,inactive,inactive,inactive,inactive,inactive,inactive,inactive
Clc1ccccc1CNCC1CCC(CNCc2ccccc2Cl)CC1 (configuration not stated),–,inactive,18.3 µM (active),20.5 µM (active),inactive,inactive,inactive,inactive,–,–,–,inactive,inactive,–,inactive,–,inactive,inactive,–,inactive
CCN1CCC[C@@H]1CNC(=O)c1ccc2c(c1)NC(=O)/C(=C/c1ccccc1F)S2,–,inactive,4.59 µM (active),5.15 µM (active),inactive,inactive,inactive,inactive,–,–,–,inactive,inactive,inactive,inactive,inactive,inactive,inactive,inactive,–
